In all, about 350,000 compounds went through this assay and about 2,300 (0.66%) were called active.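 The calls were made as follows: active = mean inhibition of at least 50% after viability correction, with every replicate also passing that limit; inconclusive = mean reaches 50% but only one of two replicates passes; inactive = the rest.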 The sample as a whole holds a higher share of actives than the screen did.
Experiment: EWS/Fli-driven NR0B1 reporter inhibitors, primary screen, A673 cells, NR0B1 luciferase, luminescence, MLPCN library (AID 651661);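 also: firefly luciferase signal divided by Alamar Blue viability fluorescence both relative to DMSO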
Settings: viability-normalised, at 12.6 µM, active compounds read high

| Structure (SMILES) | inhibition |
| --- | --- |
| CCOc1ccccc1N1CCN(C(=O)c2ccc3[nH]c(C)c(C)c3c2)CC1 | 55.9% (active) |
| COc1cccc(C(=O)Nc2ccc3c(c2)C(=O)N(C)C[C@@H](OC)[C@H](C)CN(C(=O)C2CCOCC2)[C@H](C)CO3)c1 | -12.9% (inactive) |
| COc1cc(SC)ccc1C(=O)Nc1nc(C)cs1 | 76.2% (active) |
| CC(C)NC(=O)N1C[C@@H]2[C@H](c3ccccc31)[C@@H](CO)N2Cc1ccc(Cl)cc1 | 14.5% (inactive) |
| CC(=O)Nc1ccc2c(c1)C(=O)N(C)[C@H]1CC[C@H](CC(=O)NCc3ccccc3Cl)O[C@H]1CO2 | -1.68% (inactive) |
| C/C=C/c1ccc(C2[C@H]3CNC[C@@H]2N3Cc2cccc(F)c2)cc1 (stereo partly drawn) | 4.29% (inactive) |
| O=C(Nc1cc(F)ccc1F)N1CCCCN2[C@H](CO)[C@@H](c3ccc(-c4cccnc4)cc3)[C@@H]2C1 | -2.34% (inactive) |
| Cc1csc(NC(=O)c2ccc(-c3ccc(Cl)cc3Cl)o2)n1 | -14% (inactive) |
| C#Cc1cc(N2CCN(C(=O)c3ccoc3)CC2)n2nc(-c3cccc(Cl)c3)cc2n1 | 53% (active) |
| O=C(CSc1ncn[nH]1)Nc1ccc(Br)cc1Br | -25.6% (inactive) |
| COCC(=O)Nc1ccc2c(c1)OC[C@@H](C)N(CCc1ccccc1)C[C@H](C)[C@@H](OC)CN(C)C2=O | 53.4% (active) |
| COc1ccc2c3c(n(C)c2c1)[C@H](CO)N(Cc1ccccc1Cl)CC31CN(C(=O)CN(C)C)C1 | 6.01% (inactive) |
| Cc1ccc(C)c(Cn2nnc3c(=O)[nH]c(C(=O)Nc4ccc(F)cc4)nc32)c1 | -4.91% (inactive) |
| CCOC(=O)c1c(C)[nH]c(C(=O)OCC(=O)c2ccc(OC)cc2OC)c1C | -15.3% (inactive) |
| C[C@@H]1CN([C@H](C)CO)C(=O)c2cc(NC(=O)Nc3ccc(F)cc3)ccc2O[C@@H](C)CCCCO[C@@H]1CN(C)CC1CCCCC1 | 58.8% (active) |
| CCn1c(C(O)c2cc(OC)ccc2OC)nc2ccccc21 (stereo not drawn) | -24.1% (inactive) |
| CC(C)Cn1c(N)c(C(=O)COC(=O)CN2C(=O)C3CC=CCC3C2=O)c(=O)n(C)c1=O (stereo not drawn) | 10.8% (inactive) |
| CO[C@@H]1CN(C)C(=O)c2cc(NC(=O)Nc3ccccc3F)ccc2OC[C@H](C)NC[C@H]1C | -10.4% (inactive) |
| COc1ccc(S(=O)(=O)N(C)C[C@H]2Oc3c(NS(=O)(=O)c4cccs4)cccc3C(=O)N([C@H](C)CO)C[C@@H]2C)cc1 | 0.582% (inactive) |
| CCCN(C)C[C@@H]1OCc2cnnn2CCCC(=O)N([C@H](C)CO)C[C@@H]1C | 0.738% (inactive) |
| COc1ccc(-c2cc(NC=O)c3ncc(-c4cc(OC)c(OC)c(OC)c4)n3c2)c(OC)c1 | 52.4% (active) |
| Cc1ccccc1S(=O)(=O)N1[C@H](CO)[C@@H](c2ccc(-c3ccccc3)cc2)[C@@H]1C#N | 18.6% (inactive) |

| Structure (SMILES) | inhibition |
| --- | --- |
| COc1ccc(/C=C2\SC(=S)N(CCC(=O)N3CCOCC3)C2=O)cc1OC | 0.114% (inactive) |
| C[C@@H]1CCCCO[C@@H](CN(C)C(=O)Nc2ccc3c(c2)OCO3)[C@H](C)CN([C@H](C)CO)C(=O)c2cc(NC(=O)CCCN(C)C)ccc2O1 | -6.47% (inactive) |
| Cc1nnc(NC(=O)CSc2nccn2-c2cccc(C)c2C)s1 | 60.5% (active) |
| CO[C@H]1CN(C)C(=O)c2cc(NC(=O)C3CCCCC3)ccc2OC[C@H](C)N(C(=O)c2ccccc2)C[C@H]1C | 9.65% (inactive) |
| COCC(=O)Nc1ccc2c(c1)C(=O)N(C)C[C@H](OC)[C@@H](C)CN(CCc1ccccc1)[C@@H](C)CO2 | 2.64% (inactive) |
| N#C[C@@H]1[C@H](c2ccc(C#Cc3cccc(F)c3)cc2)[C@@H](CO)N1C(=O)C1CCCC1 | 59.3% (active) |
| C[C@H]1CN([C@@H](C)CO)C(=O)Cc2cc(NC(=O)CCCCCC(=O)Nc3ccccc3N)ccc2O[C@@H]1CN(C)Cc1ccncc1 | -9.64% (inactive) |
| Cc1noc(C)c1NC(=O)Nc1ccc2c(c1)CC(=O)N([C@H](C)CO)C[C@@H](C)[C@@H](CN(C)Cc1ccc(C(F)(F)F)cc1)O2 | 7.38% (inactive) |
| COc1ccc(OC)c(Cc2nnc(CCC(=O)NC3CCCC3)o2)c1 | -17.8% (inactive) |
| COc1ccc(NC(=O)C2(C)Cc3c(-c4cccc(NC(C)=O)c4)ccnc3O2)cc1OC (stereo not drawn) | 12.4% (inactive) |
| C[C@H](CO)N1C[C@H](C)[C@@H](CN(C)C(=O)C2CCCCC2)OCCCC[C@H](C)Oc2ccc(N(C)C)cc2C1=O | -2.95% (inactive) |
| Cc1noc(C)c1NC(=O)N(C)C[C@H]1OCCCC[C@@H](C)Oc2ccc(NS(=O)(=O)c3ccc(Cl)cc3)cc2C(=O)N([C@@H](C)CO)C[C@H]1C | -7.3% (inactive) |
| COc1ccc(-c2cnc3c(c2)C(=O)N([C@@H](C)CO)C[C@H](C)[C@@H](CN(C)C(=O)C2CC2)O3)cc1 | -4.94% (inactive) |
| Cc1ccc2nc(-c3ccc(Br)cc3)cn2c1 | 71.9% (active) |
| CO[C@H]1CN(C)C(=O)c2ccc(NC(C)=O)cc2OC[C@H](C)N(C(=O)Cc2ccccn2)C[C@@H]1C | -1.41% (inactive) |
| CC(C)c1cc(C(=O)NC2CCCCCC2)c2ccccc2n1 | -3.93% (inactive) |
| CC1(C(=O)Nc2cccnc2)Cc2c(-c3ccccc3)ccnc2O1 (stereo not drawn) | -3.3% (inactive) |
| Cc1nc2ccccc2n1CC(=O)N/N=C/c1cccs1 | 3.45% (inactive) |
| CCCn1nc(C(=O)Nc2ccc3nc(C)sc3c2)c2ccccc2c1=O | -12% (inactive) |
| Cc1noc(C)c1NC(=O)Nc1ccc2c(c1)CC(=O)N([C@H](C)CO)C[C@@H](C)[C@@H](CN(C)Cc1ccncc1)O2 | -1.93% (inactive) |
| COc1ccc(CNC(=O)C[C@@H]2C=C[C@@H](NC(=O)c3ccc4c(c3)OCO4)[C@@H](CO)O2)cc1 | -0.519% (inactive) |

— PubChem BioAssay AID651661 (Broad Institute, 2012)
